According to PubChem BioAssay (NCATS):
Inconclusive results are not listed. Unless noted, calls come from the whole dose curve; as a rule, active = well fitted curve in either direction with a large enough effect (not every such curve was filed as active); inconclusive = small, poorly fitted or top-dose-only effect, or another doubt; inactive = flat fitted curve, though single readings scatter.

Key:
[1] = AP1 Signaling Pathway (AID 357); details: ME-180 AP-1-bla reporter, EGF-induced, beta-lactamase ratio, 5 h; at 17.2 µM (top of the series) unless noted;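 note: ME-180 reporter cells stimulated with EGF at its EC50 level; % is set by controls: 0 for no effect and ±100 for the full control effect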
Method in brief: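 Cells are seeded overnight, exposed to compound titrations and an EC50 level of EGF for 5 hours at 37 °C, then loaded with CCF4 dye for 2.5 hours. Beta-lactamase activity under the AP-1 element is read as a blue/green ratio.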

[2] = NFAT Signaling Pathway (AID 444); details: Jurkat NFAT-bla M1, carbachol, beta-lactamase ratio, 5 h; at 17.2 µM (top of the series) unless noted;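 note: carbachol stimulus at about its EC50 of 1 µM final; % is set by controls: 0 for no effect and ±100 for the full control effect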
Method in brief: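 Jurkat cells with NFAT-driven β-lactamase reporter and co-expressed M1 receptor, stimulated with carbachol (final 1 uM, ~EC50), compound titration, 5 h at 37 °C. CCF4 loaded 1 h at RT; 460/530 nm ratio gave %activity and AC50.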

[3] = Stat Signaling Pathway (AID 446); details: ME-180 SIE beta-lactamase reporter, IL-6 stimulated, 5 h; at 17.2 µM (top of the series) unless noted;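 note: ME-180 cervical cancer cells given 40 pM IL-6 alongside compound; SIE-controlled beta-lactamase reporter measured as 460/530 nm FRET emission ratio; % is set by controls: 0 for no effect and ±100 for the full control effect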
Method in brief: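 Screening format detects activators and inhibitors alike: ME-180 SIE-bla cells stimulated at 40 pM IL-6 for 5 hrs with compound, then dual-emission beta-lactamase read at 405 nm excitation.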

[4] = target: Glucocorticoid receptor (Homo sapiens) (UniProt P04150); assay: GR-GFP Redistribution (AID 450;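 active = compounds whose dose series gives a full or clear partial fitted curve of increased nuclear translocation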; note: potency is the fitted concentration of half-maximal effect)
Sequence of Glucocorticoid receptor (Homo sapiens) (P04150 whole entry, looked up): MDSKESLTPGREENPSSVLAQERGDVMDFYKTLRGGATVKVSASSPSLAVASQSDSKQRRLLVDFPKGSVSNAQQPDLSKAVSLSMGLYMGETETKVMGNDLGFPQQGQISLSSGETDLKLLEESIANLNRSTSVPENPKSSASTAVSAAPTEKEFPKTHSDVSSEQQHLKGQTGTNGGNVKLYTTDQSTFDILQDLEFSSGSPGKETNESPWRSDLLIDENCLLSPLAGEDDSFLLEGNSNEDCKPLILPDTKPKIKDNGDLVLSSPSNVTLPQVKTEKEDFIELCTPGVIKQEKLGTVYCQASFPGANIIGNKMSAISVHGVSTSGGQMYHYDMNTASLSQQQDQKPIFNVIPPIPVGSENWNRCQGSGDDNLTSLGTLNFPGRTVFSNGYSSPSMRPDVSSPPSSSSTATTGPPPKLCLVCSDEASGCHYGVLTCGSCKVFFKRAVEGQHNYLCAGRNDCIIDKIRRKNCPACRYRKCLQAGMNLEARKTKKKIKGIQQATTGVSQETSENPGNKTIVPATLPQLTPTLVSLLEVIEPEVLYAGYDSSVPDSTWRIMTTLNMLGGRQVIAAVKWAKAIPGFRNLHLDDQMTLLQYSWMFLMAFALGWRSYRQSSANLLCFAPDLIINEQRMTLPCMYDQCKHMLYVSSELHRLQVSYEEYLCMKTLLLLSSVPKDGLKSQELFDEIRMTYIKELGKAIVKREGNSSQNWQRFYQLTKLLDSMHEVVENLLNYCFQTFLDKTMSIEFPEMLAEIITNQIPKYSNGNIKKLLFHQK

O=c1c2c3c(sc2nc2n1CCCS2)CCCC3
inactive: activity change, negative = inhibition [1] -22.8% | activity change, negative = inhibition [2] -17.4% | activity, negative = inhibition [3] 1.96% | Potency [4] > 20.6 µM

COC(=O)C1=C(C)N=C2SC(C)C(=O)N2C1/C=C/c1ccccc1OC (stereo not given)
inactive: activity change, negative = inhibition [1] 2.3% | activity change, negative = inhibition [2] -16.8% | activity, negative = inhibition [3] -6.43% | Potency [4] > 20.6 µM

CCNC(=O)N(C(=O)NCC)n1c(C)nnc1C
inactive: activity change, negative = inhibition [1] 6.49% | activity change, negative = inhibition [2] -11.9% | activity, negative = inhibition [3] 12.4% | Potency [4] > 20.6 µM

CCOC(=O)c1[nH]c2ccccc2c1NC(=O)CN(C)C
inactive: activity change, negative = inhibition [1] 1.77% | activity change, negative = inhibition [2] -6.47% | activity, negative = inhibition [3] 1.63% | Potency [4] > 20.6 µM

Brc1ccc2c(c1)CNc1c(ncnc1N1CCOCC1)O2
inactive: activity change, negative = inhibition [1] -1.29% | activity change, negative = inhibition [2] -6.94% | activity, negative = inhibition [3] -3.65% | Potency [4] > 20.6 µM

Cc1nc(NS(=O)(=O)c2ccccc2)sc1NC(=O)OC(C)C
inactive: activity change, negative = inhibition [1] 3.92% | activity change, negative = inhibition [2] -1.13% | activity, negative = inhibition [3] 3.96% | Potency [4] > 20.6 µM

O=C(O)c1cc2cccc(S(=O)(=O)N3CCOCC3)c2cc1O
inactive: activity change, negative = inhibition [1] 7.94% | activity change, negative = inhibition [2] 0.851% | activity, negative = inhibition [3] 6.34% | Potency [4] > 20.6 µM

Cc1nc2c(c(=O)n1CC1CCCO1)c1nc3ccccc3nc1n2CC(C)C (stereo not given)
inactive: activity change, negative = inhibition [1] 2.75% | activity change, negative = inhibition [2] 6.99% | activity, negative = inhibition [3] 8.26% | Potency [4] > 20.6 µM

O=C(O)C1CSCN1S(=O)(=O)c1cccc2nsnc12 (stereo not given)
inactive: activity change, negative = inhibition [1] 1.17% | activity change, negative = inhibition [2] 4.31% | activity, negative = inhibition [3] -1.2% | Potency [4] > 20.6 µM

Cn1c(=O)c2c(nc(NCc3ccco3)n2Cc2ccccc2Cl)n(C)c1=O
inactive: activity change, negative = inhibition [1] 16.7% | activity change, negative = inhibition [2] 2.77% | activity, negative = inhibition [3] -14.8% | Potency [4] > 20.6 µM

COC(=O)c1cc(Br)c(=O)n(-c2nccs2)c1
inactive: activity change, negative = inhibition [1] 1.9% | activity change, negative = inhibition [2] -2.48% | activity, negative = inhibition [3] 2.73% | Potency [4] > 20.6 µM

Clc1ccc(-n2ncc3c(NCCCn4ccnc4)ncnc32)cc1
inactive: activity change, negative = inhibition [1] -4.22% | activity change, negative = inhibition [2] -6.43% | activity, negative = inhibition [3] -0.823% | Potency [4] > 20.6 µM

Cc1cc(CCC(=O)O)c(C)cc1CCC(=O)O
inactive: activity change, negative = inhibition [1] 14.2% | activity change, negative = inhibition [2] 2.85% | activity, negative = inhibition [3] 7.37% | Potency [4] > 20.6 µM

CCCNc1ncnc2c1cnn2-c1ccc(OC)cc1
inactive: activity change, negative = inhibition [1] -10.2% | activity change, negative = inhibition [2] 3.93% | activity, negative = inhibition [3] -8.63% | Potency [4] > 20.6 µM

COc1cc(C2C(C#N)=C(N)Oc3cc(C)n(Cc4ccccn4)c(=O)c32)cc2c1OCO2 (stereo not given)
inactive: activity change, negative = inhibition [1] -7.44% | activity change, negative = inhibition [2] -12.8% | activity, negative = inhibition [3] -4.06% | Potency [4] > 20.6 µM

COc1cc(C2CC(C(F)(F)F)n3ncc(C(=O)O)c3N2)cc(OC)c1OC (stereo not given)
inactive: activity change, negative = inhibition [1] 6.2% | activity change, negative = inhibition [2] -3.76% | activity, negative = inhibition [3] 7.46% | Potency [4] > 20.6 µM

O=C(O)C1CCCCN1S(=O)(=O)c1cccc2nsnc12 (stereo not given)
inactive: activity change, negative = inhibition [1] 0.243% | activity change, negative = inhibition [2] 1.79% | activity, negative = inhibition [3] 5.88% | Potency [4] > 20.6 µM

COC(=O)CSc1nnc(C)c(=O)[nH]1
inactive: activity change, negative = inhibition [1] 0.589% | activity change, negative = inhibition [2] 3.42% | activity, negative = inhibition [3] 5.67% | Potency [4] > 20.6 µM

COCCN(C(=O)Nc1ccccc1)c1ccccc1C
inactive: activity change, negative = inhibition [1] -9.46% | activity change, negative = inhibition [2] -0.712% | activity, negative = inhibition [3] 6.32% | Potency [4] > 20.6 µM

CC1(C)CC(NC(=O)C23CCC(C)(/C(=N/O)C2)C3(C)C)CC(C)(C)N1 (stereo not given)
inactive: activity change, negative = inhibition [1] 1.22% | activity change, negative = inhibition [2] 10.5% | activity, negative = inhibition [3] 0.446% | Potency [4] > 20.6 µM

CCOc1ccc(N=C2C(=O)N(CN3CCOCC3)c3ccccc32)cc1
inactive: activity change, negative = inhibition [1] 2.27% | activity change, negative = inhibition [2] 6.57% | activity, negative = inhibition [3] -3% | Potency [4] > 20.6 µM

O=C1C2ON(c3ccccc3)C(c3ccncc3)C2C(=O)N1c1ccccc1 (stereo not given)
inactive: activity change, negative = inhibition [1] -0.837% | activity change, negative = inhibition [2] 3.71% | activity, negative = inhibition [3] 1.91% | Potency [4] > 20.6 µM

CCc1c(C(=O)O)[nH]c2ccc(Br)cc12
inactive: activity change, negative = inhibition [1] 8.39% | activity change, negative = inhibition [2] -22% | activity, negative = inhibition [3] -0.02% | Potency [4] > 20.6 µM

Cn1c(=O)n(C)c2cc(C(=O)c3ccccc3)ccc21
inactive: activity change, negative = inhibition [1] 17.6% | activity change, negative = inhibition [2] -28.2% | activity, negative = inhibition [3] -6.62% | Potency [4] > 20.6 µM

CCCCCCOC(=O)CCn1[nH]c(=O)c2ccccc2c1=O
inactive: activity change, negative = inhibition [1] 13% | activity change, negative = inhibition [2] 7.42% | activity, negative = inhibition [3] -5.61% | Potency [4] > 20.6 µM
